KCNH2 3.1 block: KCNH2 3.1 (human) potassium channel inhibition. U2OS KCNH2 3.1, thallium flux FluxOr; stronger effect = lower value. activity change, % (tested at about 1.8 µM). 340,000 tested, 0.95% active. AID 720553;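 active = maximum activity change below -70%; inconclusive = maximum activity change from -70% to -50%; inactive = maximum activity change above -50%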;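 also: thallium influx rate constant from kinetic fluorescence after stimulation buffer; % is scaled to controls: 0 for no effect and ±100 for the full control effect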
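Normalized rate constant (relative to positive and negative DMSO controls) derived from a 2 min kinetic fluorescence read after stimulation; U2OS cells expressing the 3.1 isoform via virus at 1.77 x 10^8 /mL.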
TRPV1 potentiator: potentiators of human vanilloid receptor 1 (TRPV1). 320,000 tested, 0.02% active. potentiation, % at 8.33 µM. AID 540277. TRPV1-expressing cells, Fluo-8 calcium influx, capsaicin EC20 potentiation; in the data active = potentiation above about 80%; inconclusive = between about 30% and that limit; also: 0% is about no effect
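Fluo-8 calcium influx in TRPV1-expressing cells, kinetic read (ex 480/em 520 nm). Compound added and read 3 min for agonist activity, followed by capsaicin at EC20 final and 2 min further read for enhancement.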
KCNH2 WT inh: KCNH2 (human, wildtype) channel inhibition | Q12809 | U2OS, BacMam KCNH2, thallium flux FluxOr; stronger effect = lower value | activity change, % at 1.84 µM | 340,000 tested, 0.37% active | AID 720551;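 active = maximum activity change below -70%; inconclusive = maximum activity change between -70% and -50%; inactive = maximum activity change above -50%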; also: % is scaled to controls: 0 for no effect and ±100 for the full control effect
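U2OS cells were transduced with wild-type KCNH2 virus (2.03 x 10^8 / mL) for 4 h at room temperature, then cultured overnight at 37 C. Thallium flux was read with FluxOr dye. Rate constants were normalized to DMSO controls.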
ClpP mod: qHTS Assay for Activators of ClpP; ATP-dependent Clp protease proteolytic subunit (Bacillus subtilis (strain 168)), P80244; purified B. subtilis ClpP, FRET peptide cleavage, 20 min; Potency, µM (series often up to 57.5 µM), inactives show top-dose activity change, negative = active; 340,000 tested, 1.9% active; active = well fitted falling curve with a large enough effect; inconclusive = small, poorly fitted or top-dose-only effect; inactive = no such curve, though single readings can be large or run the other way; also: potency is read from the fitted curve at half-maximal effect; the source files actives as falling curves though it sought activators and does not explain the sign; nearly all actives have a fitted effect of over 65% in size
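Buffer: 100 mM Tris/HCl pH8, 100 mM KCl, 0.05% low protease BSA, 2.5% glycerol, 0.01% Tween-20. ClpP 10 microg/mL final; 20 min RT; delta FRET normalized to ADEP and DMSO controls.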
TRPV1 ag: human TRPV1 agonism | Q8NER1 | TRPV1-expressing cells, Fluo-8 calcium influx, agonist mode | activation, % at 8.33 µM | 320,000 tested, 0.19% active | AID 540275; in the data active = activation above about 80%; inconclusive = between about 30% and that limit; also: 0% is about no effect
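TRPV1-expressing cells were cultured overnight at 35.5C and loaded with Fluo-8 calcium dye for 40 to 90 min at room temperature. After a 10 s baseline, compound was added and calcium influx was read kinetically for 3 min (ex 480/em 520 nm).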
p53 reactivation: mutant p53 re-activation in reporter cells | H1299 p53-A138V BP100-luciferase reporter, luminescence, 24 h | Potency, µM (highest dose often 92.2 µM), for the others: at the highest dose activity change, positive = activation, actives largely listed as activators | 320,000 tested, 0.063% active | AID 504706; active = well fitted activation curve with a large enough effect; inconclusive = small, poorly fitted or top-dose-only effect; inactive = no such curve, though single readings can be large or run the other way; also: potency is read from the fitted curve at half-maximal effect; % of control where 0% means no effect; nearly all actives have a fitted effect of over 45% in size
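p53-null H1299 cells stably carrying temperature-sensitive p53-A138V and a BP100-luciferase reporter were pinned with compounds (4-point, 1:5 series) and held 24 hrs at 37 deg C. Luminescence was read 10 min after detection reagent.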
* hit, by the source's call; ? = inconclusive; . = no result shown. Rows were chosen to be rich in hits. Some 2.6% of all compounds tested hit in one or more screens of this group.

SMILES	KCNH2 3.1 block	TRPV1 potentiator	KCNH2 WT inh	ClpP mod	TRPV1 ag	p53 reactivation
CCOC(=O)c1c(C)[nH]c(C)c1S(=O)(=O)NCC(=O)Nc1ccc(CC)cc1	.	.	.	0%	.	.
CN(CC(=O)NCc1ccccc1)Cc1cccc(F)c1	-5	-20	-7	0%	18	6%
Cc1nc(-c2cccc(F)c2)sc1CCNC(=O)C(=O)Nc1ccc2c(c1)OCO2	.	.	.	-6%	.	.
CC(=O)Oc1ccccc1C(=O)Oc1ccccc1C(=O)O	-9	-2	-3	-10%	1	5%
COC(=O)CC(=O)CSc1nc2cc(C(=O)NCC(C)C)ccc2c(=O)n1CCc1ccccc1	.	.	.	-10%	.	.
Cc1ccccc1N(C)S(=O)(=O)c1ccc2[nH]cc(C(=O)NCC3CCCO3)c(=O)c2c1 (configuration not stated)	14	.	28	32µM*	.	-12%
Cc1ccccc1-c1csc(N)n1	3	.	-1	.	.	.
COc1ccc(Cn2c(N)c(C#N)c3nc4ccccc4nc32)cc1	-4	1	-4	?	-1	5%
COc1cccc(NC(=O)CSc2nc(O)c(C/C=C/c3ccccc3)c(=O)[nH]2)c1	.	.	.	-2%	.	.
Cc1cc(OCc2nn[nH]n2)c2c(C)c(Cc3ccccc3)c(=O)oc2c1	-14	-5	5	32µM*	-1	1%
N#CC(C(=O)NC1CC1)c1nc2ccccc2nc1N1CCN(C/C=C/c2ccccc2)CC1 (configuration not stated)	-86*	-9	-104*	2%	22	2%
Cc1ccc(Cn2c(N)c(S(=O)(=O)c3cccs3)c3nc4ccccc4nc32)cc1	1	12	-1	3.2µM*	-2	-14%
COc1ccccc1NC(=O)C1=C(C)Nc2c(C(=O)Nc3ccc(F)cc3)cnn2C1c1ccc(Cl)cc1 (configuration not stated)	.	.	.	28µM*	.	.
CC1CCCN(CCCNC(=O)c2coc3nc4ccccc4nc23)C1 (configuration not stated)	-2	-8	-21	13µM*	-4	-1%
Cc1ccc2[nH]c(=O)c(CN(CCCO)Cc3nnnn3Cc3ccco3)cc2c1	.	.	.	-17%	.	.
COc1ccc(OC)c(NC(=S)N2CCN(C/C=C/c3ccccc3)CC2)c1	-7	3	0	0%	4	18%
COc1ccc(CCNC(=O)c2ccc(CN3CCC(Cc4ccccc4)CC3)cc2)cc1OC	-93*	-9	-23	3%	8	4%
Cc1oc(C(=O)O)cc1COc1ccc2c3c(c(=O)oc2c1)CCC3	-7	1	-3	28µM*	2	20%
CN(CC(=O)N1CCN(c2ccccn2)CC1)S(=O)(=O)c1ccccc1	2	3	2	32µM*	-3	11%
O=C1Nc2ccc(Br)cc2/C1=C/C(=O)c1ccccc1	-10	.	16	1%	.	.
O=C(NCC(c1ccc2c(c1)OCO2)N1CCOCC1)C(=O)Nc1ccc(Cl)cc1 (configuration not stated)	.	.	.	-1%	.	.
COc1ccc(NC(=O)c2ccc(-c3ccccc3)cc2)cc1S(=O)(=O)N1CCOCC1	-71*	-4	1	.	-2	2%
CN(CC(=O)Nc1ccc(S(N)(=O)=O)cc1)C1CCCCC1	-4	5	8	.	1	-1%
C#CCSc1nnc(-c2sc(-c3ccccc3)nc2C)n1C	20	-8	4	18µM*	3	0%
Cc1ccccc1CNC(=O)C1CCN(S(=O)(=O)Cc2ccccc2)CC1	.	.	.	1%	.	.
Nc1nsc2ccccc12	0	27	-18	32µM*	2	-37%
